Assay [1] is described as follows: Quantitative High-Throughput drug screen in 47 multiple myeloma cell lines against the NCATS MIPE library collection: KMS26_JCRB cell viability assay (AID 1918975). Note: nearly all actives have a fitted effect of over 45% in size. The procedure, abridged:
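qHTS of the MIPE 4.0 collection: 500 myeloma cells/well, 48 h drug exposure at 37C in 5% CO2, then CellTiter-Glo for 5 min at room temperature before luminescence reading.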

Assay [2] in a line: Quantitative High-Throughput drug screen in 47 multiple myeloma cell lines against the NCATS MIPE library collection: NCIH929_DSMZ cell viability assay (AID 1918978). Note: nearly all actives have a fitted effect of over 35% in size. Summed up: (§1)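 Plated at 500 cells per well, myeloma lines received MIPE 4.0 compounds by pin tool. Following 48 h culture at 37 °C, CellTiter-Glo luminescence gave viability relative to DMSO and media-only controls.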

Assay [3] is described as follows: Quantitative High-Throughput drug screen in 47 multiple myeloma cell lines against the NCATS MIPE library collection: OCIMY1_PLB cell viability assay (AID 1918979).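 For viability: 100% = DMSO-only wells and 0% = cell-free media-only wells.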 Note: nearly all actives have a fitted effect of over 35% in size. Summed up:
as §1

The nature of assay [4]: Quantitative High-Throughput drug screen in 47 multiple myeloma cell lines against the NCATS MIPE library collection: MM1S_ATCC cell viability assay (AID 1918980). Note: nearly all actives have a fitted effect of over 45% in size. Summed up:
as §1

Assay [5] is described as follows: Quantitative High-Throughput drug screen in 47 multiple myeloma cell lines against the NCATS MIPE library collection: MMM1_PLB cell viability assay (AID 1918976). Note: nearly all actives have a fitted effect of over 35% in size. Summed up: as §1
Assay [6] can be described thus: Quantitative High-Throughput drug screen in 47 multiple myeloma cell lines against the NCATS MIPE library collection: MM1R_ATCC cell viability assay (AID 1918981). Note: nearly all actives have a fitted effect of over 35% in size. Summed up:
as §1

Assay [7] can be described thus: Quantitative High-Throughput drug screen in 47 multiple myeloma cell lines against the NCATS MIPE library collection: KMS21BM_JCRB cell viability assay (AID 1918974). As to conditions: ATP luminescence, 48 h; viability: at 45.8 µM (top of the series). Summed up: (§2)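 Primary qHTS used for cherry-picking: cells at 500/well, library compounds for 48 h (37C, 5% CO2), luminescent ATP assay.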

A short description of assay [8]: Quantitative High-Throughput drug screen in 47 multiple myeloma cell lines against the NCATS MIPE library collection: MOLP8_DSMZ cell viability assay (AID 1918977). Note: nearly all actives have a fitted effect of over 45% in size. The procedure, abridged: as §1
The nature of assay [9]: Quantitative High-Throughput drug screen in 47 multiple myeloma cell lines against the NCATS MIPE library collection: KMS20_JCRB cell viability assay (AID 1918973). Note: nearly all actives have a fitted effect of over 45% in size. The procedure, abridged: as §2

Inconclusive results are not listed. Calls of active or inactive are those of the source. Calls come from the whole dose curve; as a rule, active = well fitted curve in the direction sought with a large enough effect; inconclusive = small, poorly fitted or top-dose-only effect, or another doubt; inactive = no such curve, though single readings can be large; an effect the other way counts as inactive or inconclusive.
Potency is the fitted concentration of half-maximal effect.

Regarding `C[C@]12CCC3=C4CCC(=O)C=C4CC[C@@H]3[C@H]1CC[C@@]2(O)CC#N`, the Potency result in assay [1], in assay [2], in assay [3] and in assay [4] was “inactive” each time.

For the molecule `CC(O)=C(C#N)C(=O)Nc1ccc(C(F)(F)F)cc1`, the Potency was 18.7 µM (active) in [1], 3.72 µM (active) in assay [5], 16.6 µM (active) in [4] and 16.6 µM (active) in assay [6]. For the same molecule, the Potency result in [3] was “inactive”.

As to `CN[C@@H](C)[C@H]1[C@H](O)C[C@@]2(C)[C@@H]3CC[C@H]4C(C)(C)[C@@H](NC)CC[C@@]45C[C@@]35CC[C@]12C`, the viability in assay [7] was 62.4% (active). The Potency entry in assay [1], in assay [8], in [2] and in [6] was “inactive” in each case.

Regarding `COc1ccnc(CS(=O)c2nc3ccc(OC(F)F)cc3[nH]2)c1OC` (centres undefined), the Potency entry in assay [9], in [8] and in assay [6] was “inactive” throughout. The Potency in assay [2] was 18.7 µM (active).

Consider `CN1CCN(c2ncc(-c3cc(Cl)cc(Cl)c3Cl)c(N)n2)CC1`, for which the Potency result in assay [1], in [8], in assay [3] and in assay [6] was “inactive” in each case. Further, the Potency in [4] was 11.8 µM (active).

Regarding `N#Cc1ccc(Oc2ccc3c(c2)COB3O)cc1`, the Potency in assay [7] is 3.32 µM (active). Moreover, the Potency entry in [3] is “inactive”.

With `CN1CCC[C@H]1CCO[C@](C)(c1ccccc1)c1ccc(Cl)cc1`, the Potency entry in assay [1], in assay [8] and in [3] was “inactive” throughout. In addition, the results for the Potency in assay [2] and in [4] were 11.8 µM (active) and 23.5 µM (active), respectively.

For `C[C@@H](N)c1ccc(C(=O)Nc2ccnc3[nH]ccc23)cc1`, the Potency in assay [9] was 18.7 µM (active); in assay [8], 16.6 µM (active); in [4], 18.7 µM (active).

As to `C[C@@H]1[C@H](C)CC[C@]2(C(=O)O)CC[C@]3(C)C(=CC[C@@H]4[C@@]5(C)CC[C@H](O)C(C)(C)[C@H]5CC[C@]43C)[C@@H]12`, the Potency result in assay [9], in assay [2] and in assay [4] was “inactive” throughout. The results for the Potency in assay [5], in assay [3] and in assay [6] were 21.5 µM (active), 54 µM (active) and 21.5 µM (active), respectively.

With `CO[C@H]1/C=C\O[C@@]2(C)Oc3c(C)c(O)c4c(O)c(c(C=NN5CCN(C6CCCC6)CC5)c(O)c4c3C2=O)NC(=O)C(C)=CC=C[C@H](C)[C@H](O)[C@@H](C)[C@@H](O)[C@@H](C)[C@H](OC(C)=O)[C@H]1C`, the Potency in assay [1] is 20.9 µM (active); in [5] it was 5.26 µM (active); in [8] it was 8.33 µM (active); in assay [2], 0.105 µM (active); in [3], 9.35 µM (active); in assay [4] it was 0.296 µM (active). Moreover, the Potency in assay [6] is 0.187 µM (active).

For the molecule `Cc1cnc(CNC(=O)c2c(=O)c3ccc(N4CCCN(C)CC4)nc3n3c2sc2ccccc23)cn1`, the Potency in assay [1] is 12.9 µM (active); in assay [5] it was 9.11 µM (active); in assay [8], 9.11 µM (active); in [4] it was 2.88 µM (active); in assay [6], 7.24 µM (active).

Regarding `COc1ccc(-c2oc3c(CC=C(C)C)c(O)cc(O)c3c(=O)c2O)cc1`, the Potency in [1] is 16.6 µM (active); in assay [5], 20.9 µM (active); in assay [2] it was 10.5 µM (active); in assay [6] it was 20.9 µM (active). Moreover, in [3], the Potency result is “inactive”.

Turning to `Cc1nc2c([nH]1)CCN(C(=O)c1ccc(NC(=O)c3ccccc3-c3ccccc3)cc1)c1ccccc1-2`, the Potency result in [1], in assay [8], in [4] and in assay [6] was “inactive” in each case.

On to `CN(C)c1ccc(-c2nc3ncc(Cl)c(N4CCN(CC(=O)Nc5nccs5)CC4)c3[nH]2)cc1`, for which the figures for the Potency in assay [1], in [5] and in assay [6] were 5.9 µM (active), 9.35 µM (active) and 3.72 µM (active), respectively. Also, the Potency entry in assay [2] was “inactive”.

For the molecule `CNC(=O)c1c(-c2ccc(F)cc2)oc2cc(N(CCO)S(C)(=O)=O)c(C3CC3)cc12`, in assay [3], the Potency is 18.7 µM (active).

For the molecule `CC(C)(F)C[C@H](N[C@@H](c1ccc(-c2ccc(S(C)(=O)=O)cc2)cc1)C(F)(F)F)C(=O)NC1(C#N)CC1`, the Potency result in assay [2], in [4] and in assay [6] was “inactive” throughout.

As to `COc1cc([C@@H]2c3cc4c(cc3[C@@H](O[C@@H]3O[C@@H]5CO[C@@H](C)O[C@@H]5[C@H](O)[C@@H]3O)[C@H]3COC(=O)[C@H]23)OCO4)cc(OC)c1O`, the Potency result in assay [8] and in [3] was “inactive” in each case. The Potency in assay [4] was 0.264 µM (active); in assay [6], 0.372 µM (active).

Take `CC1(COc2ccc3c(c2)ncn3-c2ccc3cccc(N4CCC(N)CC4)c3n2)COC1`: the Potency was 1.48 µM (active) in assay [5], 1.48 µM (active) in assay [3] and 0.526 µM (active) in assay [6].

For `CC1CNc2c(cccc2S(=O)(=O)N[C@@H](CCCN=C(N)N)C(=O)N2CC[C@@H](C)C[C@@H]2C(=O)O)C1` (some centres undefined), in assay [3], the Potency result was “inactive”. Besides, in assay [4], the Potency was 7.43 µM (active).

As for `O=c1[nH]c(=O)n([C@H]2C[C@@H](O)[C@@H](CO)O2)cc1C(F)(F)F`, the Potency in assay [5] was 3.32 µM (active); in assay [2], 10.5 µM (active); in assay [4] it was 10.5 µM (active); in assay [6] it was 7.43 µM (active).

In the case of `CC1=C[C@@H]2[C@@H]([C@@H](O)C[C@@]3(C)[C@H]2C[C@@H](C)[C@]3(O)C(=O)CO)[C@@]2(C)Cc3cnn(-c4ccccc4)c3C=C12`, the Potency was 20.9 µM (active) in [5], 0.0083 µM (active) in assay [4] and 20.9 µM (active) in assay [6].

As usually defined, the viability is the share of living cells, or the viability signal relative to a control.

The values above are taken from PubChem BioAssay (NCATS).
